The full list was thinned out, with hits kept by preference.
TbPYK inhibitor: T. brucei pyruvate kinase inhibition | Q57TT1 | TbPYK enzyme, Kinase-Glo Plus ATP luminescence, 45 min | Potency, µM (top dose mostly 76.8 µM), for inactives: at the highest dose activity, negative = inhibition, hits mostly inhibitors | 410,000 compounds, 0.12% hits | AID 624173; also: potency is read from the fitted curve at half-maximal effect; % is scaled to controls: 0 for no effect and ±100 for the full control effect; nearly all actives have a fitted effect of over 50% in size
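T. brucei PYK with substrate was exposed to pin-transferred compounds across a concentration series, then started with 130 uM ADP (final). After 45 min at room temperature, Kinase-Glo Plus luminescence was read, normalized and curve-fitted.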
Shiga toxin inh: Shiga toxin inhibition. Vero cells, Shiga toxin protein synthesis inhibition reporter. inhibition, % at 38.7 µM. 290,000 compounds, 9.2% hits. AID 2315; in the data active = inhibition mostly above about 28%, no sharp cut-off; inactive = mostly below about 43%; also: 0% is about no effect
LmPK inhibitor: blocks Leishmania mexicana pyruvate kinase activity; AID 1721; Potency, µM (highest dose often 57.5 µM), for inactives: at the top dose activity change, negative = inhibition, usual class: inhibitors; purified LmPK, Kinase-Glo ATP luminescence, 1 h; 290,000 compounds, 0.37% hits; Q27686; also: potency is read from the fitted curve at half-maximal effect; % is scaled to controls: 0 for no effect and ±100 for the full control effect
Target sequence (Q27686 whole entry, looked up): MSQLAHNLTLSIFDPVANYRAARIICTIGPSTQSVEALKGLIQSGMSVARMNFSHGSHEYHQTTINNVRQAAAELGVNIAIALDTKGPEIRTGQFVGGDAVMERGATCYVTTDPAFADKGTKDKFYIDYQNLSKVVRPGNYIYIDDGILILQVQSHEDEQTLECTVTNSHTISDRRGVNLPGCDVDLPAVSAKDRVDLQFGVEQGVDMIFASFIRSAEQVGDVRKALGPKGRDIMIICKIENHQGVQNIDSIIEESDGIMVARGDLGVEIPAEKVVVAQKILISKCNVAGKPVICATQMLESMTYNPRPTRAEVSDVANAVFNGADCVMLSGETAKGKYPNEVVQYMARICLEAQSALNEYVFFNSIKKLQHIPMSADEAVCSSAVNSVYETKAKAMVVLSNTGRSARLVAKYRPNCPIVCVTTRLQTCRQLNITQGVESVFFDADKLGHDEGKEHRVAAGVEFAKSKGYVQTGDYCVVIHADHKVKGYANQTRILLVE
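qHTS format; LmPK 0.1 nM; substrates PEP 0.5 mM and ADP 0.1 mM. One-hour room-temperature incubation, then coupled luciferase luminescence; 0.5 nM enzyme wells mark activation.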
RE007 growth inh: less growth of the S. pombe RE007 Vpr strain; 360,000 compounds, 0.21% hits; Potency, µM (titrated, usually from 92.2 µM), inactives show top-dose activity change, negative = less growth, usual class: inhibitors; S. pombe RE007 Vpr strain, BacTiter-Glo ATP luminescence, 24 h; AID 651644; active = well fitted falling curve with a large enough effect; inconclusive = small, poorly fitted or top-dose-only effect; inactive = no such curve, though single readings can be large or run the other way; also: potency is read from the fitted curve at half-maximal effect; % is scaled to controls: 0 for no effect and ±100 for the full control effect; nearly all actives have a fitted effect of over 50% in size
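Fission yeast RE007 carrying one integrated HIV-1 vpr copy, seeded at OD 0.01 in PMG+AL medium with 23 nL pinned compound. Grown 24 h at 30 degrees; viability read by BacTiter-Glo luminescence after 5 min.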
Giardia FBPA inh: Giardia lamblia aldolase inhibition; AID 2451; A8B2U2; 290,000 compounds, 0.71% hits; Potency, µM (top dose mostly 59.6 µM), for the others: top-dose activity, negative = inhibition, actives largely listed as inhibitors; purified Giardia FBPA; also: potency is read from the fitted curve at half-maximal effect; % is scaled to controls: 0 for no effect and ±100 for the full control effect; nearly all actives have a fitted effect of over 55% in size
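40 nM FBPA preincubated 10 min at RT with compound (up to 57.5 uM final), then substrate plus GAPDH/TPI/NAD/arsenate coupling and diaphorase/resazurin added. Fluorescence read after 20 min at RT, 525/598 nm.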
CHX counter: counter-screen for Shiga toxin inhibitors: cycloheximide protein synthesis inhibition; cell reporter, cycloheximide protein synthesis inhibition counterscreen; max response, %; 300,000 compounds, 12% hits; AID 2314; in the data active = max response mostly above about 13%, no sharp cut-off; inactive = mostly below about 14%; also: read at 38.3 µM for the half of the compounds with a filed dose; 0% is about no effect
* marks the source's active call; other numbers are inactive results; ? = inconclusive; / = no result shown; [ ] = another dose, or the depositor's remark. Unless noted, calls follow the shape of the dose curve; as a rule, active = well fitted curve in the direction sought with a large enough effect; inconclusive = small, poorly fitted or top-dose-only effect, or another doubt; inactive = no such curve, though single readings can be large; an effect the other way counts as inactive or inconclusive.

SMILES	TbPYK inhibitor	Shiga toxin inh	LmPK inhibitor	RE007 growth inh	Giardia FBPA inh	CHX counter
Oc1ccc2c(c1)OCC1(O)Cc3cc(O)c(O)cc3C21 (configuration not stated)	11.2µM*	/	/	1.5%	17.7µM*	/
Cc1ccc(/C=C/C(=O)OCC(=O)NC(C)C)o1	-13.5%	15.7	-4.5%	0.1%	0.0%	19.1
COc1cc(C(=O)Nc2nc3ccccc3s2)ccc1OCc1c(C)noc1C	-0.1%	11.6	3.1%	3.3%	0.8%	18.5*
Cc1ccc(NC(=O)CN(C)S(=O)(=O)c2ccc3c(c2)n(C)c(=O)c(=O)n3C)cc1C	0.8%	/	/	/	/	/
CC1CCCCN1C(=O)/C=C/c1ccccc1[N+](=O)[O-] (configuration not stated)	11.2%	29.4	5.1%	-4.5%	-16.2%	20.4*
CCOC(=O)Nc1ccc(OC(=O)Oc2ccc(NC(=O)OCC)cc2)cc1	3.8%	/	/	-3.6%	/	/
O=C(c1ccc(Nc2nccc(-c3cc4ccccc4s3)n2)cc1)N1CCC(N2CCCC2)CC1	/	-16.1	/	/	-10.2%	-17.8
Cc1ccc(C2Nc3ccccc3NC3=C2C(=O)CC(C)(C)C3)c(O)c1 (configuration not stated)	2.1%	30.3	-2.0%	4.2%	-1.8%	14.2*
CCc1ccc(C(=O)/C=C/Nc2ccc(S(=O)(=O)Nc3onc(C)c3C)cc2)cc1	-6.1%	91.6*	-0.2%	-1.2%	14.8%	49.9*
Cc1ccc2nc(Cc3ccc(N)cc3)[nH]c2c1	-6.3%	75.3*	1.3%	-4.1%	?	19.7*
O=C(Nc1ncccn1)c1ccc([N+](=O)[O-])o1	-11.9%	64.5*	-3.6%	-11.8%	-24.1%	52.0*
C[C@@H](O)C(N)C(=O)O (some centres not stated)	/	-4.1	/	/	0.3%	-5.8
CC(=O)c1ccc(NS(=O)(=O)c2ccccc2)cc1	-0.1%	13.6	-6.0%	-17.1%	10.7%	-2.5
O=[N+]([O-])c1cccc(/C=N\N2CCN(Cc3ccccc3Cl)CC2)c1	3.4%	20.3	1.3%	?	-4.9%	16.1*
Nc1ccc(C(=O)Nc2ccc(OC(F)(F)C(F)F)c(NC(=O)c3ccc(N)cc3)c2)cc1	3.6%	16.5	-1.8%	-9.5%	-5.0%	17.5*
CC(C)c1ccc(/C=C/C(=O)NC2CCCCC2)cc1	-3.3%	14.5	-1.2%	-6.9%	2.4%	13.3
CC(C)OC(=O)c1ccc(COC(=O)c2cnccn2)cc1	-4.3%	48.5	?	5.9%	7.5%	5.7
O=C(c1ccc2c(c1)OCO2)C1CCCN(C(=O)C2CCOCC2)C1 (configuration not stated)	-0.7%	15.7	-1.4%	-14.2%	1.7%	7.5
O=C(CSc1nccn1Cc1ccccc1)Nc1nc2ccccc2s1	2.4%	/	/	/	/	/
C/C(=N\Nc1nc2ccccc2[nH]1)c1cc2ccccc2o1	-7.4%	39.3*	?	-23.7%	-8.8%	24.6*
N#Cc1c2n(c(=S)n(-c3ccccn3)c1=O)CCCCC2	-4.9%	24.8	2.3%	-7.4%	-23.5%	16.2*
CS(=O)c1ccccc1-c1nc(-c2ccc(Cl)cc2)no1 (configuration not stated)	-6.5%	65.9*	-10.1%	-7.8%	-16.3%	48.3*
O=C(Nc1ccc(Cl)cc1Cl)c1ccc2ncsc2c1	-19.3%	77.7*	3.4%	-4.2%	6.6%	40.7*
CSc1ccc(S(=O)(=O)N2CCC(C(=O)NCC3CCCO3)CC2)cc1 (configuration not stated)	-2.8%	7.4	-5.4%	-15.1%	6.4%	-6.7
O=S(=O)(N/N=C\C=C\c1ccccc1)c1ccc(Br)cc1	-8.0%	-14.2	7.3%	3.8%	-0.3%	-1.0
CC(OC(=O)CC1CCCCC1)C(=O)Nc1ccc(F)cc1 (configuration not stated)	3.4%	/	/	35.5%	/	/
Cc1cc(C(=O)COC(=O)c2ccc(Br)o2)c(C)n1Cc1ccco1	/	96.6*	2.2%	/	-5.2%	51.6*
Cn1c(NC(=O)c2ccco2)c(-c2ccccc2)c(=O)c2ccccc21	-7.6%	-14.9	3.6%	15.0%	-18.9%	4.4
COc1ccc2c(c1)C1(Nc3ccccc3-c3nc4ccccc4n31)C(=O)N2 (configuration not stated)	12.4%	-18.2	-6.1%	2.5%	2.1%	-2.7
